Compounds with a hit are over-represented: about 2.5% of the library has one in this group of screens.
Pol kappa inh-1 = DNA polymerase kappa (human) inhibition | purified Pol kappa, fluorescent DNA synthesis assay, 10 min | Potency, µM (top dose mostly 107 µM), inactives show top-dose activity, negative = inhibition, most hits filed as inhibitors | 400,000 tested, 0.53% active | Q9UBT6 | AID 588579; also: potency is read from the fitted curve at half-maximal effect; % is scaled to controls: 0 for no effect and ±100 for the full control effect
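Enzyme at 10 nM met test compounds for 15 min at room temperature. Substrate addition (50 nM final) began the reaction, which was monitored by fluorescence at 0 and 10 min.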
POLI inh = inhibitors of human DNA polymerase iota; Q9UNA4; Pol iota fluorescent replication assay, 10 min; Potency, µM (titrated, usually from 115 µM), inactives show at the highest dose activity, negative = inhibition, hits mostly inhibitors; 390,000 tested, 1% active; also: potency is read from the fitted curve at half-maximal effect
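Fluorescent replication assay read twice, at 0 min and 10 min after adding 50 nM (final) substrate. Enzyme (10 nM) and compounds were first incubated 15 min at room temperature; enzyme-free buffer wells were negative controls.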
L3MBTL1 inh = blocks human L3MBTL1. Q9Y468. AlphaScreen L3MBTL1–H3K9me1 peptide binding. Potency, µM (top dose mostly 57.1 µM), for inactives: top-dose activity, negative = inhibition, actives largely listed as inhibitors. 230,000 tested, 0.66% active; also: potency is read from the fitted curve at half-maximal effect; % is scaled to controls: 0 for no effect and ±100 for the full control effect; nearly all actives have a fitted effect of over 60% in size
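L3MBTL1 (50 nM) pre-complexed 30 min with biotinylated H3(1-15)K9me1 peptide (75 nM), then compounds added for 30 min at room temperature; AlphaScreen streptavidin donor/nickel chelate acceptor beads (10 ug/mL final) read after 30 min dark incubation.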
WRN inhibitor = WRN helicase (human) inhibition; 360,000 tested, 0.46% active; WRN helicase unwinding, fluorescent forked duplex, kinetic; Potency, µM (highest dose often 114 µM), without a hit: at the highest dose activity change, negative = inhibition, hits mostly inhibitors; Q14191; also: potency is read from the fitted curve at half-maximal effect; % is scaled to controls: 0 for no effect and ±100 for the full control effect; nearly all actives have a fitted effect of over 55% in size
Target sequence (Q14191 whole entry, looked up): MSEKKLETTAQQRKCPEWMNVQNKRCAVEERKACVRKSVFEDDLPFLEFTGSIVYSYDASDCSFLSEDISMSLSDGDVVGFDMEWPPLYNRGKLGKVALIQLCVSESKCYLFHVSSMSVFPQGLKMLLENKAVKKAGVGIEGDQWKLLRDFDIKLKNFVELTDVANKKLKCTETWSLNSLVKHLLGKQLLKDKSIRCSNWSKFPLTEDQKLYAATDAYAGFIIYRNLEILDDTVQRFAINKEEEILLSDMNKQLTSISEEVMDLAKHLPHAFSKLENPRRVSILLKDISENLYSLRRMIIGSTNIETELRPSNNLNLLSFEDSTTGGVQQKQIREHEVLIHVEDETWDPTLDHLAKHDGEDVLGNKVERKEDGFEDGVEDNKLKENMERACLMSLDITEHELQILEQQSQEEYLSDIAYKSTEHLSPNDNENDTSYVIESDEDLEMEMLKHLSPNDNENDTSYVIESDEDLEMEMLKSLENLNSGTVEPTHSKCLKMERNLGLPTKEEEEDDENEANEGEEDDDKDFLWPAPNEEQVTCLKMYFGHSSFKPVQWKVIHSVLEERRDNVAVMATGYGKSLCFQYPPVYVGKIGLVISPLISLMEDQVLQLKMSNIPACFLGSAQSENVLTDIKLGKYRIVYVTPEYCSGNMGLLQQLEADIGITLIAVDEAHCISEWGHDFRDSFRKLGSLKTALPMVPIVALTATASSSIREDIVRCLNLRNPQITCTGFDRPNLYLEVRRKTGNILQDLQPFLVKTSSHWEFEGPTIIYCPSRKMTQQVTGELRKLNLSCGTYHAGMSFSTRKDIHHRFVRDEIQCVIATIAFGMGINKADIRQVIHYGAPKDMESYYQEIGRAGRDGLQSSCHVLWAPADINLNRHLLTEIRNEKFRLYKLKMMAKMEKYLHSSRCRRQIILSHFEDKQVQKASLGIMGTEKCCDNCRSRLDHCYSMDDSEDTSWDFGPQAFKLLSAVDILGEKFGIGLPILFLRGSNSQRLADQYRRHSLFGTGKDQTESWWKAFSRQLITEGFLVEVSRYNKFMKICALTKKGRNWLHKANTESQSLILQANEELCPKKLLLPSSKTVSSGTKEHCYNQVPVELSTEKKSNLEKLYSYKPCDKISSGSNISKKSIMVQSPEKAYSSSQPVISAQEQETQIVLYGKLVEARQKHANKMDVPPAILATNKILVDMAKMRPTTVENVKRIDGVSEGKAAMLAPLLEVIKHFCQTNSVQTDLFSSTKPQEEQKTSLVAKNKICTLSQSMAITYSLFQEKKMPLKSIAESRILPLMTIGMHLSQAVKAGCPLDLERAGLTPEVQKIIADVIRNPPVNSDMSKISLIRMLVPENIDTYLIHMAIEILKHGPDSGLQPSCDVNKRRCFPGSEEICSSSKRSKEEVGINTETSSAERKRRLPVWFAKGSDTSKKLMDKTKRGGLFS
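WRN at 20 nM final was preincubated with compound for 15 min at room temperature; reaction started with 100 nM forked duplex oligonucleotide carrying fluorophore and quencher plus 2 mM ATP (final). Unwinding followed kinetically by red fluorescence (ex 525/em 598 nm).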
POLB inh = blocks human DNA polymerase beta activity | P06746 | Pol beta primer extension/strand displacement, fluorescence kinetic | Potency, µM (doses to about 114 µM), inactives show at the top dose activity change, negative = inhibition, most hits filed as inhibitors | 340,000 tested, 1.3% active | AID 485314; also: potency is read from the fitted curve at half-maximal effect; % is scaled to controls: 0 for no effect and ±100 for the full control effect
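Pol beta (10 nM) and compounds were preincubated 15 min at room temperature, then 50 nM substrate (final) started primer extension/strand displacement. Reads were taken at 0 and 10 min; concentration-response data were fitted to a four-parameter Hill equation.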
Pol eta inh-1 = inhibitors of human DNA polymerase eta; Q9Y253; recombinant Pol eta, fluorescent DNA replication assay; Potency, µM (series often up to 114 µM), for the others: at the top dose activity change, negative = inhibition, usual class: inhibitors; 390,000 tested, 1.2% active; AID 588591; also: potency is read from the fitted curve at half-maximal effect; % is scaled to controls: 0 for no effect and ±100 for the full control effect
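Pol eta at 10 nM preincubated with compounds 15 min at room temperature; reaction started with fluorescent substrate (50 nM final) and read kinetically at 0 and 10 min.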
GALK confirm = galactokinase (human) inhibition, confirmation. 150 tested, 70% active. purified GALK, Kinase-Glo ATP depletion luminescence. shares compounds with Pol eta inh-1. Potency, µM (series often up to 115 µM), for the others: at the top dose activity, negative = inhibition, actives largely listed as inhibitors. AID 2015
Redox cycling = redox cycling activity in phenol red-HRP assay; shares compounds with Pol eta inh-1; Phenol red-HRP H2O2 redox cycling, absorbance 600 nm; Potency, µM (series often up to 115 µM), for inactives: at the highest dose activity change, negative = H2O2 signal, usual class: inhibitors; 150 tested, 40% active; AID 2035
HEK293 viability = reduces HEK-293 cell viability in GALK counter-screen | shares compounds with Pol eta inh-1 | HEK-293 viability, ATP luminescence (CellTiter-Glo), 24/48 h | Potency, µM (top dose mostly 46.1 µM), inactives show at the highest dose activity change, negative = cytotoxicity, hits mostly inhibitors | 170 tested, 10% active | AID 2547; also: potency is read from the fitted curve at half-maximal effect; % is scaled to controls: 0 for no effect and ±100 for the full control effect
Pol kappa inh-2 = Pol kappa (human) inhibition, cherry-pick confirmation; shares compounds with Pol eta inh-1; purified Pol-kappa, fluorescent strand-displacement substrate; Potency, µM, usual class: inhibitors; 920 tested, 76% active; AID 720501; also: potency is read from the fitted curve at half-maximal effect
Pol eta inh-2 = Pol eta (human) inhibition, cherry-pick confirmation; 2,600 tested, 64% active; shares compounds with Pol eta inh-1; Potency, µM, actives largely listed as inhibitors; Pol eta primer extension, TAMRA/BHQ fluorescence, 10 min; also: potency is read from the fitted curve at half-maximal effect
Active calls of the source: *; ? = inconclusive; / = no result shown; [ ] = another dose, or the depositor's remark. Calls follow the shape of the dose curve; as a rule, active = well fitted curve in the direction sought with a large enough effect; inconclusive = small, poorly fitted or top-dose-only effect, or another doubt; inactive = no such curve, though single readings can be large; an effect the other way counts as inactive or inconclusive.

SMILES	Pol kappa inh-1	POLI inh	L3MBTL1 inh	WRN inhibitor	POLB inh	Pol eta inh-1	Pol eta inh-2	others
O=C(O)c1cc([N+](=O)[O-])ccc1-c1ccc([N+](=O)[O-])cc1C(=O)O	/	/	/	-13%[11.6 µM]	/	20µM*	60*	Pol kappa inh-2=3.8*
CC12CCC(=O)N1C(C(=O)Nc1nc(-c3ccccc3)cs1)CS2 (stereo not given)	-1%	25%	-2%	2%	/	-4%	/
O=C(COc1ccc(Cl)cc1Cl)N1CCN(C(=O)c2ccco2)CC1	1%	34%	/	16%	26%	-6%	/
O=C(O)c1cccc(Cn2c(Cl)c(/C=N/Nc3ccccc3)sc2=O)c1	?	?	/	-15%[11.6 µM]	-4%	45µM*	?
COc1ccccc1C(NC(C)=O)c1cc(Cl)c2cccnc2c1O (stereo not given)	0%	45%	/	2%	19%	-25%	/
COc1cc(C2NC(=O)c3c(sc4c3CCN(C)C4)N2)ccc1OC(=O)c1ccccc1 (stereo not given)	-2%	11%	/	/	4%	-2%	/
CC(C)c1nc(Nc2nc3ccccc3o2)nc2c1CCCC2	/	/	/	/	/	/	/	HEK293 viability=-29%
COc1ccccc1-c1nc2s/c(=C\c3cccs3)c(=O)n2n1	-13%	?	/	?	?	-6%	/
CCOC(=O)c1c(C)[nH]c(=S)c(C#N)c1-c1ccc(OC)cc1	-8%	?	/	1%	20%	-19%	/
CC(/C=C/c1ccco1)=N/NC(=O)Cc1cccs1	?	32µM*	?	?	22µM*	18µM*	?
CCCCCCCCC(=O)c1c(OC)oc(C=O)cc1=O	/	/	/	-13%[11.6 µM]	/	22µM*	?	Pol kappa inh-2=?
COc1cc(/C=C/C(=O)O)cc(S(=O)(=O)Nc2ccccc2C(=O)NCc2ccco2)c1OC	?	?	-9%	-9%[11.6 µM]	/	22µM*	?
CCOc1cc(/C=C2\SC(=S)N(C(C(=O)O)c3ccccc3)C2=O)ccc1O (stereo not given)	?	28µM*	-12%	56µM*	?	?	/	Pol kappa inh-2=42*
O=c1[nH]c(/C=C/c2cccc([N+](=O)[O-])c2)c([N+](=O)[O-])c(=O)[nH]1	-3%	?	13%	-5%[11.6 µM]	-21%	25µM*	/	GALK confirm=38µM*;Redox cycling=2%;HEK293 viability=7%
CCN1CCN(CCNC(=O)c2ccc3nc(-c4cccc(C)c4)c(-c4cccc(C)c4)nc3c2)CC1	12%	-1%	/	6%[57.1 µM]	19%	-25%	/	GALK confirm=?;Redox cycling=-27%;HEK293 viability=?
O=S(=O)(Nc1ccc(-c2cnco2)cc1)c1ccccc1	-2%	16%	-14%	-1%	?	-14%	/
CCOc1cc(/C=C2\N=C(SC)SC2=O)cc([N+](=O)[O-])c1OC(C)=O	45µM*	?	?	?	22µM*	?	/	Pol kappa inh-2=84*
COc1ccc(NC(=O)Cn2c(=O)n(Cc3ccccc3OC)c(=O)c3cccnc32)cc1Cl	6%	36%	/	/	7%	7%	/
O=c1[nH]c(/C=C/c2ccc(Cl)cc2Cl)c([N+](=O)[O-])c(=O)[nH]1	-14%	50µM*	-8%	-32%	32µM*	20µM*	76*
Cc1ccc2sc(C)[n+](CCO)c2c1	-7%	?	/	?	-1%	-6%	/
Cc1ccc2c(=O)cc(C(=O)Nc3nc4ccc(Cl)cc4s3)oc2c1C	?	?	/	/	6.3µM*	79µM*	?
COc1cc(/C=C2\SC(=S)N(NS(=O)(=O)c3ccc(C)cc3)C2=O)cc(OC)c1OC	-19%	-23%	-22%	-30%	13%	-2%	/
COCCCn1c(SCC(=O)OC2CCCCC2)nnc1-c1ccco1	-7%	5%	10%	5%	36%	-2%	/
CC1(C)CC(=O)C2=C(C1)NC(Nc1nc3ccccc3o1)=NC2c1ccccc1 (stereo not given)	0%	14%	/	/	/	/	/	HEK293 viability=-11%
O=C(CCN1C(=O)/C(=C\C=C\c2ccccc2)SC1=S)Nc1ccccc1C(=O)O	?	?	/	?	38%	25µM*	?
SMILES	Pol kappa inh-1	POLI inh	L3MBTL1 inh	WRN inhibitor	POLB inh	Pol eta inh-1	Pol eta inh-2	others
O=c1cc(-c2ccccc2Cl)oc2cc(O)cc(O)c12	-5%	5%	-4%	-7%	?	-10%	/
N#CC(=Cc1ccc(-c2ccccc2)cc1)C(=O)c1ccccc1	/	/	/	-15%[57.1 µM]	/	/	/
COc1ccc(NS(=O)(=O)c2cc([N+](=O)[O-])ccc2N/N=C/c2c(C)[nH]c3ccccc23)cc1	-10%	81%	/	-8%	/	-18%	/
COc1ccc(CNC(=O)CCS(=O)(=O)c2ccc(Br)cc2)cc1	?	?	/	-5%[11.6 µM]	-30%	?	76*
Cc1cc(C)c2oc(C(=O)NCCc3ccc(S(N)(=O)=O)cc3)cc(=O)c2c1	-5%	34%	/	3%	-20%	-6%	/
FC(F)(F)c1ccc(Cl)c(Nc2nnc(-c3ccncc3)s2)c1	/	/	/	-18%	/	/	/
CCN=c1scc(C)n1/N=C/c1ccc(O)c(O)c1O	22µM*	8.9µM*	32µM*	22µM*	10µM*	6.3µM*	67*
CCS(=O)(=O)N1Cc2ccccc2CC1C(=O)Nc1nnc(SCc2c(Cl)cccc2Cl)s1 (stereo not given)	-18%	9%	-1%	-30%	29%	-2%	/

Screening data: PubChem, National Center for Advancing Translational Sciences (NCATS)
